Our source for the inhibition values is PubChem BioAssay AID1671202 (University of Kansas High Throughput Screening Laboratory, 2021).

Where “and” joins values, the source holds several entries; their conditions need not be identical. Equal entries are not always repeated. In all, about 190,000 compounds went through this assay and about 6,900 (3.6%) were called active. No stated cut-off is given here; in the data, active means inhibition above about 50%; inactive means the rest. The list comes from a sample in which actives are over-represented; it also holds similar structures and randomly drawn compounds.

One may read the inhibition as the drop in the measured response relative to a control, in per cent.

The target of this experiment is Huntingtin (Homo sapiens) (UniProt P42858). As to the kind of experiment: mutant huntingtin-calmodulin interaction inhibitors – biochemical, AlphaScreen, primary screen (AID 1671202).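 Further: 0% = both proteins with DMSO and 100% = one protein alone.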 Conditions: AlphaScreen His-mHTT/GST-CaM binding, luminescence; at 15 µM, hits give high values.
Huntingtin (Homo sapiens), sequence (P42858 whole entry, looked up, stated change not applied): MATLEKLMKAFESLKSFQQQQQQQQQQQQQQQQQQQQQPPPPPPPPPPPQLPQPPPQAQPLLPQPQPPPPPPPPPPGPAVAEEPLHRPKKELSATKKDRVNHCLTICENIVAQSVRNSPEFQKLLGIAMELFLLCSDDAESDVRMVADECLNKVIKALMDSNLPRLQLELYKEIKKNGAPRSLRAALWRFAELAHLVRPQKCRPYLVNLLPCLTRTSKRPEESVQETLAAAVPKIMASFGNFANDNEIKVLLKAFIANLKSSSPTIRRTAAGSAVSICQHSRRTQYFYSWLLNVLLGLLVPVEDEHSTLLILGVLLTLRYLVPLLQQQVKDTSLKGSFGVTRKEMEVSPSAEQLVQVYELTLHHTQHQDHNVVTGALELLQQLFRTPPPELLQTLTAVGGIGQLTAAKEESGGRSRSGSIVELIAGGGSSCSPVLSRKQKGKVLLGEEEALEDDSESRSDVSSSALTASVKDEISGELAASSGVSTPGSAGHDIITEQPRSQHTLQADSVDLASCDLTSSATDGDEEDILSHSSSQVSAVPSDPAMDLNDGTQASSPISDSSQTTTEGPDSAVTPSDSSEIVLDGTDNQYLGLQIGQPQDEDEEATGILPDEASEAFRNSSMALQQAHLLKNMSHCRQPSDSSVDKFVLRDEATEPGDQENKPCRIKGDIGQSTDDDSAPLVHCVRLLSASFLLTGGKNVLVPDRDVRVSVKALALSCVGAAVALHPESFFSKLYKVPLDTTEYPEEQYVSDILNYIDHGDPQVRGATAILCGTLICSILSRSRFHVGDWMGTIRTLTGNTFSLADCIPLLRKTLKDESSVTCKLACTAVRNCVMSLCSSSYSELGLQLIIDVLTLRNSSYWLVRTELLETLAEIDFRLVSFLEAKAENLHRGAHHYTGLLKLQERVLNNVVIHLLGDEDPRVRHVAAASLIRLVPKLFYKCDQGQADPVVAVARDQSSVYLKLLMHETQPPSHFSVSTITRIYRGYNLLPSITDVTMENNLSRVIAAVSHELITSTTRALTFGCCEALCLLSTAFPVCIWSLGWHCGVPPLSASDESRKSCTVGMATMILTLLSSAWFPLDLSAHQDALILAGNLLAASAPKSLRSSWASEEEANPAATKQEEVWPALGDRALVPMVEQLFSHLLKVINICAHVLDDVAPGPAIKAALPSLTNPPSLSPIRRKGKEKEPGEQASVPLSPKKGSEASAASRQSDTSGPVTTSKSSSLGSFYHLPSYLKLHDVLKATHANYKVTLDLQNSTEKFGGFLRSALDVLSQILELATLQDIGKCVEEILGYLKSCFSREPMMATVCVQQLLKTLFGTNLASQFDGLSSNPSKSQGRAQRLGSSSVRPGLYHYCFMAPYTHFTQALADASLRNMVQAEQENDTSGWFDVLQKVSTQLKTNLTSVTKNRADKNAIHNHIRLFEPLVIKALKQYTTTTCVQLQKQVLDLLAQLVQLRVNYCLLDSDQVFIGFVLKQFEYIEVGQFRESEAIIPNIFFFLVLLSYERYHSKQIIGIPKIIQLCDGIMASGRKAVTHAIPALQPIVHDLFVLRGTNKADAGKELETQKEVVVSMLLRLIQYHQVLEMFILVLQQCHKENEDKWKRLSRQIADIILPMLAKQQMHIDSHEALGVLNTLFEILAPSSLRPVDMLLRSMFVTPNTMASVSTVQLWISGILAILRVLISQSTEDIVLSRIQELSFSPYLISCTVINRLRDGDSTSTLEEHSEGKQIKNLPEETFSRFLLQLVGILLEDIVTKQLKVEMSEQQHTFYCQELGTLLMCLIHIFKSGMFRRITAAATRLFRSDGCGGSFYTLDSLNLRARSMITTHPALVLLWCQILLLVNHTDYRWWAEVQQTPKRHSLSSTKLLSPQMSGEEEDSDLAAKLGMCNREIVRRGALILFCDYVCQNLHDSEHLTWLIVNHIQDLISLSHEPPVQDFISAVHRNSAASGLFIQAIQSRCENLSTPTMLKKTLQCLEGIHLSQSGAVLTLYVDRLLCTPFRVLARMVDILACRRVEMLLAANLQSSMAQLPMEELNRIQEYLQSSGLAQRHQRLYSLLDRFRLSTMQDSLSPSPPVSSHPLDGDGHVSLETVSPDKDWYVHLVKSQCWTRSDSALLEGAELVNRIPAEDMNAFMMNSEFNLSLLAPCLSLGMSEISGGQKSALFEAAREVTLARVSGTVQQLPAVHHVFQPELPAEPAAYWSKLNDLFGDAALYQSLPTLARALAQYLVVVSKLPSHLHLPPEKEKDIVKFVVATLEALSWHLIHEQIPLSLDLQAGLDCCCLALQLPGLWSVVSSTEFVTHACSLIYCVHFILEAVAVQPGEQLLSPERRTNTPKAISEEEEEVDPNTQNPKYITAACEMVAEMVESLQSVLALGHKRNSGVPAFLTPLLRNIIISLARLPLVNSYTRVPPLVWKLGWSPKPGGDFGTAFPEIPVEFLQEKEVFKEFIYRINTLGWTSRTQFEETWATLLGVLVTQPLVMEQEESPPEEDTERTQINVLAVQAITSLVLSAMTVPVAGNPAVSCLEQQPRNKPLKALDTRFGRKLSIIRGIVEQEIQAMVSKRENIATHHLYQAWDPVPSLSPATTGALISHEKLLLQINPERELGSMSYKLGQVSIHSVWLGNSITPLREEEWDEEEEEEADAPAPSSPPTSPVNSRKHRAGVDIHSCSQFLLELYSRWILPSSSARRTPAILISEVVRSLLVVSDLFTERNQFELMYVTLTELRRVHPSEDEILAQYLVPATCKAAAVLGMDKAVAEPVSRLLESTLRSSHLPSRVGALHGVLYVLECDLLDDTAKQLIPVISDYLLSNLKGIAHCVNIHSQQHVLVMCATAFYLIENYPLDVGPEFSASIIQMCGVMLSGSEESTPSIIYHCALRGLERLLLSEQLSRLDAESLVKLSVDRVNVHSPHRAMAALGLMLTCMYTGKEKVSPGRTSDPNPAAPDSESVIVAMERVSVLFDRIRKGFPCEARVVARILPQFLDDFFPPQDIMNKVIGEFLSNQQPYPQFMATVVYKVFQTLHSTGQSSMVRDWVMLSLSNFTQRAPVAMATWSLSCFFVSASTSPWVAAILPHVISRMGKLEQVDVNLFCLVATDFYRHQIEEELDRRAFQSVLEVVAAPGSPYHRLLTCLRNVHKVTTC
Consider `Cc1ccc(S(=O)(=O)Nc2ccccc2C(=O)NN)cc1`, for which the inhibition was 5.3% (inactive).

As to `O=C(Cc1nnc(-c2cccc(F)c2)o1)N1CCOCC1`, the inhibition was -5.8% (inactive). As to `Cc1cc(C)cc(NC(=O)NC2CCN(c3ccccc3)C2=O)c1` (stereo not given), the inhibition was -6.4% (inactive). For the compound `COc1ccc(N2C(=O)C3CCCN3C2c2ccc(Cl)c(Cl)c2)cc1` (stereo not given), the inhibition was 68% (active). Consider `CCOc1ccc(-c2ccc(N3CCN(C(=O)Cn4cnc5ccccc54)CC3)nn2)cc1`, for which the inhibition was 14.5% (inactive). Then `O=C(NCCC1CCN(C(=O)c2ccc(F)cc2)CC1)c1ccc(F)cc1`, with -1.87% (inactive). For the compound `O=C(CSc1cccc2cccnc12)Nc1ccc(Br)cc1`, the inhibition was 3.8% (inactive). Turning to `CN1CCc2c(n(-c3ccccc3)c3ccccc23)C1=O`, the inhibition was 56.8% (active). As to `Clc1ccc(-c2csc(Nc3ncccn3)n2)cc1`, the inhibition was -1% (inactive).

For the compound `O=C(NC1CC2CC1N(C(=O)c1cccc(C(F)(F)F)c1)C2)c1cccs1` (stereo not given), the inhibition is 0.72% (inactive). As to `CCN1CCCC1CNC(=O)c1ccc(Sc2ccc(C)cc2)c(NC(C)=O)c1` (stereo not given), the inhibition is -3% (inactive). With `CC(=O)N1CCc2cc(N3CC(C(=O)Nc4ccc(C)cc4F)CC3=O)ccc21` (stereo not given), the inhibition was -5.06% (inactive). Consider `CCc1ccc(S(=O)(=O)N=C2C=C(Nc3ccc(OC)cc3)C(=O)c3ccccc32)cc1`, for which the inhibition was 91% (active).

For the compound `COc1cccc(-c2nc(C3CCN(S(=O)(=O)c4ccccc4F)CC3)no2)c1`, the inhibition was -3.26% (inactive).

As to `CCN(CC)CCCNC(=O)c1c(O)c2cc(F)cc3c2n(c1=O)C(C)CC3` (stereo not given), the inhibition was 98% (active). `Fc1ccc(C2CC(c3ccc(Br)cc3)Nc3ncnn32)cc1` (stereo not given): the inhibition is 7% (inactive).

On to `COc1ccc(N=Cc2ccc(Cl)c([N+](=O)[O-])c2)cc1OC`, for which the inhibition was 57% (active).

For `COc1cccc(-c2noc(C3CCCN3C(=O)Nc3ccc4c(c3)OCCO4)n2)c1` (stereo not given), the inhibition is 13.9% (inactive). As to `COC(=O)c1ccc(Cl)cc1NC(=O)N1CCOc2ccccc21`, the inhibition was -2.93% (inactive).

On to `Cc1cc(C(=O)Nc2ccccc2)nc2ccnn12`, for which the inhibition was -10.8% (inactive).

For `O=C1CC(c2cccs2)CC2=C1C(c1cccc(Cl)c1)Nc1ccccc1N2` (stereo not given), the inhibition is 26% (inactive). As to `COc1ccc(NC(=O)C2CC(=O)N(C)C(=Nc3ccc(C)c(C)c3)S2)cc1` (stereo not given), the inhibition was 22% (inactive).

Consider `COc1cccc2cc(-c3nc(-c4ccc5c(c4)OCO5)cs3)c(=O)oc12`, for which the inhibition is -9% (inactive). For the compound `CN(C)c1ccc(CNCC23CC4CC(C2)CC(c2ccccc2)(C4)C3)cc1`, the inhibition was 100% (active). The figure for `COc1ccccc1NC(=O)Nc1nc(CC(=O)N2CCc3ccccc32)cs1` is 14.7% (inactive). On to `COc1ccc(-c2ccc3nc(N4CCC(C(N)=O)CC4)sc3n2)cc1`, for which the inhibition was 27% (inactive). In the case of `COc1cccc(C(=O)Nc2c3c(nn2-c2ccc(Cl)cc2)CSC3)c1`, the inhibition is 41% (inactive). Take `CC1CCCC(Nc2ccc(N3C(=O)CCCC3=O)cc2[N+](=O)[O-])C1C` (stereo not given): the inhibition was 48% (inactive). As to `Cc1sc2ncnc(N3CCN(c4ccccn4)CC3)c2c1-c1ccc(F)cc1`, the inhibition was 0.3% (inactive). With `CC(C)(CCl)C(=O)N1CCN(c2cc(Oc3ccc(F)c(F)c3)ncn2)CC1`, the inhibition is 6.2% (inactive). `O=C(c1ccc(-c2ccsc2)nc1)N1CCCCCC1`: the inhibition is -6.2% (inactive). On to `COc1ccc(-c2c(C)cc3oc(=O)cc(-c4ccccc4)c3c2C)cc1OC`, for which the inhibition is -2.2% (inactive). Regarding `O=C(C1COc2ccccc2O1)N1CCc2c(nc3cc(-c4ccccc4)[nH]n3c2=O)C1` (stereo not given), the inhibition was 76.2% (active).

Turning to `O=c1[nH]c(-c2ccccc2)cn1-c1cccc(C(F)(F)F)c1`, the inhibition is 12% (inactive). Then `CCOc1ccc(S(=O)(=O)Nc2ccccc2F)c2cccnc12`, with 4% (inactive); and `CCC(C)NC(=O)c1ccc2c(c1)nc1n2CCCC1` (stereo not given), with -4.18% (inactive). In the case of `CC1C(=O)N(c2ccccc2-c2ccccc2)CCN1C(=O)C1CCCC1` (stereo not given), the inhibition was 3.1% (inactive). In the case of `CC(C)CC(=O)N1CCc2ccccc2C1`, the inhibition is -9.1% (inactive). In the case of `O=S(=O)(NCCc1ccc(F)cc1)c1ccc(F)cc1`, the inhibition is -3.6% (inactive).

In the case of `CC(=O)N1CCc2cc(N3CC(C(=O)Nc4cccc(F)c4)CC3=O)ccc21` (stereo not given), the inhibition was 90.3% (active). Then `Cc1ccc(C2=CC(c3ccc(Br)cc3)n3ncnc3N2)cc1` (stereo not given), with 7% (inactive); and `CCOc1cc(CNC(=O)C2CCN(c3nnc4ccccn34)CC2)ccc1OC`, with 2.75% (inactive). Turning to `Cc1ccc2[nH]cc(CCN3CC(C(=O)Nc4cccc(Br)c4)CC3=O)c2c1` (stereo not given), the inhibition is 39.7% (inactive). Turning to `Cc1ccc(NC(=O)CSc2cccc3cccnc23)c(C)c1`, the inhibition is 86% (active). The figure for `CN(C)c1ccc(Br)c([N+](=O)[O-])c1` is 14.9% (inactive); for `O=C1OC(/C=C/c2cccc(Cl)c2Cl)=NC/1=C\c1coc2ccccc2c1=O` it is 6% (inactive). For the compound `CNC(=O)c1ccc2c(c1SC)C(=O)c1ccccc1C2=O`, the inhibition was -3% (inactive). For the compound `CCCOc1ccc(C2C3=C(CC(C)(C)CC3=O)Nc3ccc4ncccc4c32)cc1` (stereo not given), the inhibition is 49% (inactive). In the case of `CCOc1ccc(/C=C2\CS/C(=C\c3ccc(OCC)cc3)C2=O)cc1`, the inhibition is 28% (inactive). For `O=C(c1ccc(Cl)cc1)N(Cc1cc(-c2ccccc2)on1)C1CC1`, the inhibition is -12.1% (inactive). For `O=C(c1cnccn1)N1CCCC2(C1)Nc1ccccc1NC2=NCc1ccccc1` (stereo not given), the inhibition was 25.6% (inactive). In the case of `COCCN=C1Nc2ccccc2NC12CCCN(C(=O)Nc1cccc(OC)c1)C2` (stereo not given), the inhibition was 99.8% (active). `Cc1ccc(C(=O)NCC2CCCN(S(=O)(=O)c3ccc(F)cc3F)C2)cc1` (stereo not given): the inhibition is -3.67% (inactive). The figure for `CCn1c(N2CCCC(C(=O)NCc3cccc(C)c3)C2)cc(=O)n(C)c1=O` (stereo not given) is 7.32% (inactive); for `COc1ccc(CC(=O)N2CCc3c(c(C(=O)NCc4cccc(C)c4)nn3C)C2)cc1` it is 40.5% (inactive). Then `CCC(CC)NC(=O)C1CCc2nc(N3CCN(C(C)=O)CC3)sc2C1` (stereo not given), with 11.6% (inactive). Take `CN(C)c1ccc(-c2ccc3nc(C(=O)N4CCCC4)cn3c2)cc1`: the inhibition was 97.2% (active). As for `O=S(=O)(c1cccnc1)N1CCN(c2ccc(-c3cccs3)nn2)CC1`, the inhibition is -2.7% (inactive). Take `C1=C(N2CCOCC2)/C(=C/c2nc3ccccc3[nH]2)CC1`: the inhibition was 67.1% (active).

With `CC(C)(C)C(=O)NCCNc1ccc([N+](=O)[O-])cc1`, the inhibition was 2.2% (inactive). On to `O=C(CSc1ncn[nH]1)c1ccc(O)c(O)c1`, for which the inhibition was -5.2% (inactive) and -1% (inactive). With `Cc1nn2c(=O)/c(=C/c3ccc(-c4ccc(F)cc4)o3)sc2nc1=O`, the inhibition is -2% (inactive). The figure for `CC(C(=O)Nc1ccc(Cl)c(C(F)(F)F)c1)N1C(=O)c2ccccc2C1=O` (stereo not given) is 24% (inactive).

Regarding `COc1ccc(CC(=O)NC(c2ccccc2)c2ccccc2)cc1OC`, the inhibition is 53.3% (active). On to `CN1CCC2(CC1)N=C(c1ccc3c(c1)OCO3)CC(c1cc(Cl)ccc1O)N2` (stereo not given), for which the inhibition was 16% (inactive). For the compound `CCOc1ccc(-n2c(C)nc3cc(C(=O)NCC(OCC)OCC)ccc32)cc1`, the inhibition is 23% (inactive).

In the case of `COc1cc(NC(=O)C2CN(C(=O)c3ccncc3)CC23CCCCC3)cc(OC)c1` (stereo not given), the inhibition was 87.6% (active). Regarding `COCc1cc(C)nc2sc(C(=O)N(c3ccccc3)c3ccccc3)c(N)c12`, the inhibition was -19% (inactive). As for `COc1ccccc1NC(=O)c1c(NCc2ccncc2)sc2c1CCCC2`, the inhibition was 65% (active). As for `CC(=O)NCc1csc(C2CCN(S(=O)(=O)c3ccc(C)cc3C)CC2)n1`, the inhibition is 6.65% (inactive). As for `Cc1cccc(-c2nc(CN3CCN(C(=O)C4CC4)CC3)no2)c1`, the inhibition is 4.1% (inactive). For the compound `COc1cccc(Nc2nc(-c3ccc(Cl)cc3)cs2)c1`, the inhibition was 82.2% (active). Take `Cn1c(/C=C/c2ccc(Cl)cc2)nc2ccccc21`: the inhibition is -18.9% (inactive).

Consider `CCN(CC)CCC(c1cc(OC)c(OC)c(OC)c1)c1c(OC)cc(OC)c2c(-c3ccccc3)cc(=O)oc12` (stereo not given), for which the inhibition was -4.8% (inactive).

Consider `COc1ccc(/C=C2\C(=O)Nc3ccc(F)cc32)cc1OC`, for which the inhibition was 40% (inactive). Turning to `CCS(=O)(=O)NCC1CCC(C(=O)Nc2ccccc2C)CC1` (stereo not given), the inhibition is -10.6% (inactive). Regarding `COc1cccc(CC(=O)N2CCCC2c2cc(C)on2)c1` (stereo not given), the inhibition is -5.74% (inactive). Turning to `COc1ccc(-c2ncc3c(n2)CCN(C(=O)c2cccc(OC)c2)C3)cc1`, the inhibition was 11.1% (inactive). With `Cc1ccc(S(=O)(=O)N2CCc3c(c(COc4ccccc4)nn3C)C2)cc1C`, the inhibition was 60.3% (active).

For `O=S1(=O)c2cccc3cccc(c23)N1Cc1cccc(F)c1`, the inhibition is -24.4% (inactive). For `O=C(Nc1ccc(F)cc1)c1cc(S(=O)(=O)NCCc2ccc(Cl)cc2)ccc1F`, the inhibition is 61% (active). For `CC(=O)N1CCc2c(sc(NC(=O)c3cc(C)oc3C)c2C(N)=O)C1`, the inhibition is -3.5% (inactive).

In the case of `Cc1cc(O)c(CN2CCCCC2)c2c1C(=O)C(=Cc1ccncc1)O2`, the inhibition is 10% (inactive). `Clc1ccccc1C1CC(c2ccccc2)n2ncnc2N1` (stereo not given): the inhibition was 3.6% (inactive). Regarding `CC(Oc1ccccc1)C(=O)Nc1nc(-c2ccccc2)cs1` (stereo not given), the inhibition was -30% (inactive). In the case of `O=C(c1ccc2nc3ccc(Cl)cc3c(=O)n2c1)N1CCN(c2cccc(Cl)c2)CC1`, the inhibition was 6% (inactive).

As for `COc1ccc(C2C(=C(O)c3ccc(Cl)cc3)C(=O)C(=O)N2CCCN(C)C)c(OC)c1` (stereo not given), the inhibition is -4.4% (inactive). Then `CN(C)c1ncccc1C(=O)Nc1ccccc1F`, with -5.3% (inactive); and `Cc1ccn2c(-c3csc(Nc4ccc(N)cc4)n3)c(C)nc2c1`, with 64.7% (active). On to `CCCCOc1ccc(C(=O)Nc2nnc(-c3ccncc3)o2)cc1`, for which the inhibition was 40.2% (inactive). For `O=C(Nc1ccc(N2CCN(c3ccccc3)C2=O)nc1)c1ccc(F)cc1`, the inhibition is 1.4% (inactive). For the compound `CCNC(=O)c1cccc(N2CCNC(c3ccccc3)C2)n1` (stereo not given), the inhibition was 2.6% (inactive). Regarding `COc1ccc(C2=NC3(CCCCC3)N(CC(=O)Nc3ccc4c(c3)OCO4)C2=O)cc1`, the inhibition is 3.31% (inactive). Take `COc1ccc(C2=N/C(=C\c3ccc(Cl)cc3)C(=O)O2)cc1OC`: the inhibition was -4% (inactive). Consider `COc1ccc(/C=C2\N=C(c3cccc(Br)c3)OC2=O)cc1`, for which the inhibition was -5% (inactive).
